Screens (PubChem BioAssay)
PKA-R1A act: activates the PKA-R1A holoenzyme complex | P00514+P68181 | PKA-R1A dissociation, Cy5-IP20 fluorescence polarization; scaled: DMSO 0%, 113 µM cGMP 100% | activation, % at 11.4 µM | actives 0.083% (n = 340,000) | AID 504707;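 active means percent activation above the mean of all tested compounds plus 3 SD, cut at about 19% in these data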;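 further: higher means more PKAc released from R1A so a rise in polarization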
Rpn11 inh: inhibitors of human proteasome Rpn11 | O00487 | human 26S proteasome, Ub4-pepOG fluorescence polarization; 20S core pre-blocked with epoxomicin | calls only at 20 µM | actives 0.59% (n = 360,000) | AID 588493;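 active means inhibition at 20 µM, scaled to each plate's controls, above about 33%, limit read from the data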
Neddylation inh: blocks human cullin neddylation | actives 0.58% (n = 360,000) | inhibition, % at 25 µM | TR-FRET cullin neddylation, biochemical | P61081+Q13564; in the data active means inhibition above about 36%
PKA-R2B activ: PKA-R2B complex activation | P22694+P31323 | PKA-R2B holoenzyme dissociation, Cy5-IP20 fluorescence polarization; R2B truncated from residue 108, S112A mutant; 0% DMSO only, 100% 113 µM cGMP | activation, % at 11.4 µM | actives 0.079% (n = 340,000);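 active means activation above a cutoff set at the mean over all compounds plus 3 SD, cut at about 18% in these data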;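 further: higher means more holoenzyme dissociation and a rise in polarization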
Target sequence (P31323 whole entry, looked up, other chains not shown, the tested form may be a part): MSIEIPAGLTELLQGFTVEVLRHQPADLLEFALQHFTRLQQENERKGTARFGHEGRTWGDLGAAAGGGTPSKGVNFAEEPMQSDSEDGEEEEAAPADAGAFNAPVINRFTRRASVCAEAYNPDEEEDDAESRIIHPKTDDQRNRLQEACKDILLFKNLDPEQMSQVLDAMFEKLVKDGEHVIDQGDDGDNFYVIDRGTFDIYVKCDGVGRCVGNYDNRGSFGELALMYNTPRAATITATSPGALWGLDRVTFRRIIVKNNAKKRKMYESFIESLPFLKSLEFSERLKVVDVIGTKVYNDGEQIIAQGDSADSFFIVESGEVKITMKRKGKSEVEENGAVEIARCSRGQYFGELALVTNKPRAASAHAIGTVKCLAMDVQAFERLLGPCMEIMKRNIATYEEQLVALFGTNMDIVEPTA
Neddyl conf: cullin neddylation inhibition, confirmation; shares compounds with Neddylation inh; TR-FRET cullin neddylation biochemical assay; calls only at 25 µM; actives 13% (n = 1,800); in the data active means inhibition above about 40%;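 further: neddylation substrate is the cullin 1 ring ligase complex with SKP2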
* hit, by the source's call. A selection: hits, their analogues and other compounds. The true share with any hit is near 1.3%.

Results for Cc1ccc(-n2nc3c(N4CCC(C(=O)NCc5ccc(C)o5)CC4)nnc(C)c3c2C)cc1 ?
PKA-R1A act: 1; Rpn11 inh: inactive; Neddylation inh: 8; PKA-R2B activ: 1

How did Cc1ccc2c(c1)N(CC(=O)NCCC1=CCCCC1)C(=O)c1cccnc1O2 do in these assays?
PKA-R1A act: 3; Rpn11 inh: inactive; Neddylation inh: 6; PKA-R2B activ: -7

Results for COc1ccc2[nH]c(=O)c(CN(Cc3nnnn3Cc3ccc(F)cc3)CC3CCCO3)cc2c1 (stereo not drawn) ?
PKA-R1A act: -6; Rpn11 inh: inactive; Neddylation inh: 46*; PKA-R2B activ: -2; Neddyl conf: inactive

How did CC(=O)Nc1ccc(NC(=O)C2CCN(S(C)(=O)=O)CC2)cc1 do in these assays?
PKA-R1A act: 4; Rpn11 inh: inactive; Neddylation inh: -3; PKA-R2B activ: 8

Results for Cc1cccc(C(=O)Oc2ccc(/C=N/NC(=O)c3cc(O)cc(O)c3)cc2)c1 ?
PKA-R1A act: -12; Rpn11 inh: inactive; Neddylation inh: 1; PKA-R2B activ: 0

How did Cc1c(C(=O)NCC(c2ccco2)N(C)C)oc2c(Cl)cccc12 (stereo not drawn) do in these assays?
PKA-R1A act: 2; Rpn11 inh: inactive; Neddylation inh: 9; PKA-R2B activ: -12

What do the screens show for `COC(=O)C(C(C)C)N1CCc2c(C)nc3c(C#N)cnn3c21` (stereo not drawn)?
PKA-R1A act: -7; Rpn11 inh: inactive; Neddylation inh: 47*; PKA-R2B activ: -6; Neddyl conf: active

Results for O=C(NCC1CCCCC1)c1cc2ccccc2cc1O ?
PKA-R1A act: -5; Rpn11 inh: inactive; Neddylation inh: 45*; PKA-R2B activ: -1

How did Clc1ccc(-c2ccc(-c3nn4c(-c5ccco5)nnc4s3)o2)cc1 do in these assays?
PKA-R1A act: -12; Rpn11 inh: inactive; Neddylation inh: 42*; PKA-R2B activ: 10; Neddyl conf: inactive

Results for CCN1C(=O)/C(=C2/Sc3ccc(OC)cc3N2C)SC1=Nc1ccc(OC)cc1 ?
PKA-R1A act: 1; Rpn11 inh: inactive; PKA-R2B activ: 4

Results for O=C(c1cnn2c(C(F)F)cc(-c3ccccc3)nc12)N1CCOCC1 ?
PKA-R1A act: -9; Rpn11 inh: inactive; Neddylation inh: 41*; PKA-R2B activ: 0; Neddyl conf: inactive

Results for CCc1cc(C(=O)N2CCCC(Nc3ccc(F)c(F)c3)C2)n(C)n1 (stereo not drawn) ?
PKA-R1A act: -4; Rpn11 inh: inactive; Neddylation inh: 4; PKA-R2B activ: -6

What do the screens show for `NCCCC[C@@H]1NC(=O)[C@H](CCC(=O)O)NC(=O)c2cc([N+](=O)[O-])cc(I)c2SC[C@@H](C(=O)NCC(N)=O)NC1=O`?
PKA-R1A act: -2; Rpn11 inh: inactive; Neddylation inh: -30; PKA-R2B activ: 0

Results for O=C(O[C@@H]1OC2COC(=O)c3cc(O)c(O)c(O)c3-c3c(cc(O)c(O)c3O)C(=O)O[C@@H]([C@H]1O)[C@@H]2O)c1cc(O)c(O)c(O)c1 ?
PKA-R1A act: -7; Neddylation inh: 38*; PKA-R2B activ: 3

How did CC(C)Sc1nc2sccc2c(=O)n1-c1ccccc1 do in these assays?
PKA-R1A act: 3; Rpn11 inh: inactive; Neddylation inh: -11; PKA-R2B activ: 0

Results for COc1cccc(C(=O)OCC(=O)NC2CCCc3ccccc32)c1O (stereo not drawn) ?
PKA-R1A act: -3; Rpn11 inh: inactive; Neddylation inh: 15; PKA-R2B activ: -1

What do the screens show for `CCCNC(=O)c1sc2c(c1C(=O)Nc1ccccn1)CCCC2`?
PKA-R1A act: 7; Rpn11 inh: inactive; Neddylation inh: 44*; PKA-R2B activ: -7; Neddyl conf: inactive

How did COc1ccc(C(C(=O)NC2CCCCC2)N(Cc2cccnc2)C(=O)c2snc(C(N)=O)c2N)cc1 (stereo not drawn) do in these assays?
PKA-R1A act: -7; Rpn11 inh: inactive; Neddylation inh: 28; PKA-R2B activ: 0

What do the screens show for `COc1cccc(CC(=O)n2nc(N)c3cc4ccc(OC)cc4nc32)c1`?
PKA-R1A act: 3; Rpn11 inh: inactive; Neddylation inh: 41*; PKA-R2B activ: -9; Neddyl conf: inactive

How did COc1ccc2cc3cc(C(=O)N4CCCCCC4)oc3nc2c1 do in these assays?
PKA-R1A act: 6; Rpn11 inh: inactive; Neddylation inh: 63*; PKA-R2B activ: 9

Results for O=C(CCCN1C(=O)/C(=C/c2cccs2)SC1=S)Nc1cccc(C(=O)O)c1 ?
PKA-R1A act: 4; Rpn11 inh: inactive; Neddylation inh: -20; PKA-R2B activ: -7

How did O=c1oc2ccccc2cc1-c1cn2cccnc2n1 do in these assays?
PKA-R1A act: -4; Rpn11 inh: inactive; Neddylation inh: 43*; PKA-R2B activ: -5; Neddyl conf: active

What do the screens show for `CCCCCNc1nc(NCCCO)c(C#N)c2c1CN(C)CC2`?
PKA-R1A act: 12; Rpn11 inh: inactive; PKA-R2B activ: 1

Results for COCCn1c(=N)c(S(=O)(=O)c2ccc(Br)cc2)cc2c(=O)n3ccccc3nc21 ?
PKA-R1A act: -1; Rpn11 inh: inactive; Neddylation inh: 53*; PKA-R2B activ: 9; Neddyl conf: inactive

How did CS(=O)(=O)Nc1ccccc1C(=O)NCCSc1ccccc1 do in these assays?
PKA-R1A act: -8; Rpn11 inh: inactive; Neddylation inh: 42*; PKA-R2B activ: -1; Neddyl conf: inactive

Results for O=C1CN(C(=O)COc2ccc(Br)cc2)c2ccccc2N1 ?
PKA-R1A act: -23; Rpn11 inh: inactive; Neddylation inh: 2; PKA-R2B activ: -10

How did COc1cc(/C=C/C(=O)OC(C)C(=O)NC2CCCCC2C)cc(Cl)c1OC (stereo not drawn) do in these assays?
PKA-R1A act: -4; Rpn11 inh: inactive; Neddylation inh: 40*; PKA-R2B activ: -8; Neddyl conf: inactive

How did CSc1nnc(-c2sc3cc(C(F)(F)F)cnc3c2-c2ccccn2)n1C do in these assays?
PKA-R1A act: -4; Rpn11 inh: inactive; Neddylation inh: 42*; PKA-R2B activ: -11; Neddyl conf: inactive

Results for CC1CCN(C(=O)C2CCC(=O)N(Cc3ccc(Cl)cc3)C2)CC1 (stereo not drawn) ?
PKA-R1A act: 1; Rpn11 inh: inactive; Neddylation inh: -12; PKA-R2B activ: 0

Results for c1cnc2ccc(-c3ccc4ncccc4c3)cc2c1 ?
PKA-R1A act: -20; Rpn11 inh: inactive; Neddylation inh: 45*; PKA-R2B activ: -11; Neddyl conf: inactive

Results for CCOc1ccccc1N1CCN(C(=O)c2cc(-c3cccnc3)nc3c(Cl)cccc23)CC1 ?
PKA-R1A act: -4; Rpn11 inh: inactive; Neddylation inh: -10; PKA-R2B activ: -7

Results for CCCSCCCNC(=O)c1ccc(NC(=O)C2=CSCCO2)cc1 ?
PKA-R1A act: 0; Rpn11 inh: inactive; Neddylation inh: 1; PKA-R2B activ: 3

How did Cc1ccc(-c2cc(C(F)(F)F)c(C#N)c(SCC(=O)O)n2)cc1 do in these assays?
PKA-R1A act: 3; Rpn11 inh: inactive; Neddylation inh: -32; PKA-R2B activ: -11
